Data taken from PubChem BioAssay.
A number with no mark means an inactive call. The rule behind the calls is not given here.

The compounds below were run against Pantothenate synthetase (Mycobacterium tuberculosis (strain ATCC 25618 / H37Rv)) (UniProt P9WIL5) (assay: Coupled enzyme confirmation of inhibitors against recombinant Mtb PanC (AID 375;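 note: 0% = full reaction with vehicle and 100% = no enzyme background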)). Conditions: coupled enzyme assay; at 10 µM, hits give high values.
Sequence of Pantothenate synthetase (Mycobacterium tuberculosis (strain ATCC 25618 / H37Rv)) (P9WIL5 whole entry, looked up): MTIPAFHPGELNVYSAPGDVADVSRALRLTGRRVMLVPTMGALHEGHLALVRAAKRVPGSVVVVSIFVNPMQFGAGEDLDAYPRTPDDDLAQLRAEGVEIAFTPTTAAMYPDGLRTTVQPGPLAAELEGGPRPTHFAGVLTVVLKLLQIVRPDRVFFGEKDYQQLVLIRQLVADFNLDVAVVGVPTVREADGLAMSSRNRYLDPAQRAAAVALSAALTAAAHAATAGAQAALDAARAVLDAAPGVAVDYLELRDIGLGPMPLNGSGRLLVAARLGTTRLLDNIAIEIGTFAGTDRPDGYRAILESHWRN

Row | SMILES | inhibition
1 | CCOC(=O)c1sc(NC(=O)CSc2nc3c(cc2C#N)CCC3)c(C#N)c1C | 10%
2 | CCNCCNC(=O)c1c(O)c2ccccc2n(CC)c1=O | 0%
3 | CN(C)c1ccc2c(c1)OC(N)=C(C#N)C2c1cccc(F)c1 (stereo not given) | 0%
4 | c1ccc2c(c1)nc(NC1CCCCC1)c1nncn12 | 0%
5 | COc1ccccc1CNC(=O)N[C@@H](Cc1ccccc1)C(=O)O | 6%
6 | COc1ccc(C(=O)Nc2cccnc2)cc1C(=O)Nc1cccnc1 | 0%
7 | Cc1ccc(CCNC(=O)CC2Oc3ccc(C)cc3NC2=O)cc1 (stereo not given) | 0%
8 | CCCC(OC(=O)CN1C(=O)COc2ccccc21)C(=O)NC1CCCC1 (stereo not given) | 0%
9 | CC(C)Cn1c(CN(Cc2ccccc2)Cc2ccccc2)nc2c1c(=O)n(C)c(=O)n2C | 5%
10 | O=C(CSc1n[nH]c(-c2cccs2)n1)N1CCN(S(=O)(=O)c2ccccc2)CC1 | 0%
11 | CCOC(=O)c1sc(NC(=O)CSc2nnc(-c3ccco3)n2CC)c(C(=O)OCC)c1C | 0%
12 | Cc1cccc(-n2ncc(C#N)c2N)c1 | 1%
13 | CN1CCc2c(sc3c2c(=O)n(-c2cccc(Cl)c2)c2nncn32)C1 | 0%
14 | COc1ccc(CCN(Cc2cc3cccc(C)c3[nH]c2=O)C(=O)N2CCCC2)cc1OC | 0%
15 | COc1ccc(-n2c(Cc3cccn3C)nnc2SCC(=O)Nc2ccc(Cl)cc2)cc1 | 0%
16 | CCOC(=O)c1c(C)[nH]c(C)c1C(=O)COc1ccc(NC(=O)c2ccco2)cc1 | 1%
17 | COc1ccc(OC)c(C2C(C#N)=C(N)Oc3cc(C)[nH]c(=O)c32)c1 (stereo not given) | 0%
18 | Cc1cc(Cl)c(S(=O)(=O)N2CCN(c3ccc(F)cc3)CC2)cc1OCC(N)=O | 0%
19 | COC(=O)c1ccc(CSc2nc(-c3ccc(OC)cc3)nc3c2c(=O)n(C)c(=O)n3C)o1 | 10%
20 | c1coc(CN2CN=C(Nc3nc4ccccc4s3)NC2)c1 | 0%

Row | SMILES | inhibition
21 | CC(=O)[C@H]1CC[C@H]2[C@@H]3CCC4=CC(=O)CC[C@]4(C)[C@H]3[C@H](O)C[C@]12C | 0%
22 | Cc1nc2ccccc2c(=O)n1CC(=O)N1CCOCC1 | 2%
23 | Cc1ccc(NS(=O)(=O)c2cn(C)cn2)cc1 | 5%
24 | Cc1nc2ccccc2c2c1C(=O)N(CCC1=CCCCC1)C2=O | 9%
25 | O=C(O)C1CC(=O)N(CCOc2ccccc2)C1 (stereo not given) | 8%
26 | C[C@H]1C[C@@H]2[C@H]([C@@H](O)C[C@@]3(C)[C@H]2CC[C@]3(O)C(=O)CO)[C@@]2(C)C=CC(=O)C=C12 | 0%
27 | COc1ccc(CN2CC(C(=O)NCCCOC(C)C)CC2=O)cc1 (stereo not given) | 3%
28 | C=Cn1c(N2CCOCC2)nc2c1c(=O)[nH]c(=O)n2C | 16%
29 | COc1ccc2cc(C(=O)NCc3ccco3)c(=Nc3ccc(C(=O)O)cc3)oc2c1 | 0%
30 | O=C(CN(c1ccc(F)cc1)S(=O)(=O)c1ccc2c(c1)OCCO2)Nc1ccc2c(c1)OCO2 | 3%
31 | Cn1c(=O)c2c(nc(NCCNC(=O)c3ccco3)n2Cc2ccccc2Cl)n(C)c1=O | 0%
32 | CCCn1c(SCC(=O)Nc2cc(C)on2)nc2c1c(=O)n(C)c(=O)n2C | 0%
33 | CCc1ccccc1-n1c(SCC(=O)N2CCCC2)nnc1-c1ccccn1 | 0%
34 | CC(=O)C(Sc1ncnc2c1nnn2-c1ccc(F)cc1)C(=O)N(C)C (stereo not given) | 0%
35 | c1ccc2ncc(-n3cnnn3)cc2c1 | 0%
36 | CC1CCCCC1NC(=O)CN1CCN(Cc2ccccc2Cl)C1=O (stereo not given) | 0%
37 | O=C(COc1ccccc1Cl)N1CCCC1 | 2%
38 | COc1cccc(-n2c(SCC(=O)Nc3cc(C)on3)nc3c([nH]c4ccccc43)c2=O)c1 | 2%
39 | CCC(Oc1ccc2ccccc2c1)C(=O)O (stereo not given) | 0%
40 | O=C(NCC(c1cccnc1)N1CCOCC1)c1cccs1 (stereo not given) | 0%
